This passage reports outcome and AC50 results from PubChem BioAssay (EPA / NIEHS).

Activity calls are given as the source filed them. Rule for the calls: active = hit-call score of the fitted dose curve at least 0.9, where 1 is the maximum; inactive = score below 0.9.

As a reminder, the AC50 is the concentration giving half of the maximal activity seen.

Read-out in the first assay: Monokine induced gamma interferon (MIG), CXCL9 (gene 4283)
Put plainly: BSK_hDFCGF_MIG: BioMAP Diversity Plus: hDFCGF Assay for Monokine induced gamma interferon (MIG) Biomarker Activity (AID 2283063). The note with it: primary human foreskin fibroblasts; actives raise or lower the signal. An outline of the steps:
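MIG signal, determined by ELISA, reflects 24 h chemical exposure of human skin primary fibroblasts. DMSO serves as negative control and baseline.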
On to `CCCCCCCCOc1ccc(C(=O)c2ccccc2)c(O)c1`, for which the result was inactive.
In the case of `CCCC(=O)OCCC(C)C`, the result was inactive.
The same measure, in the same setting: the entry for `COCC(C)OCC(C)OCC(C)O` (configuration not stated) is “inactive”.
Turning to `CCCCCc1ccc(N)cc1`, the outcome was inactive.
Take `c1ccc2ccccc2c1`: the result was inactive.
For the compound `Cc1cc(F)ccc1-c1cc(N2CC[C@@H](O)[C@H]2CO)ncc1N(C)C(=O)C(C)(C)c1cc(C(F)(F)F)cc(C(F)(F)F)c1`, the AC50 was 15.8 µM (active).
As to `CC(C)(C)c1cc(/C=C2\SC(N)=NC2=O)cc(C(C)(C)C)c1O`, the AC50 is 14.2 µM (active).
Consider `Cc1cc2c(cc1C(F)(F)F)N(C(=O)Nc1ccc(Oc3cccnc3C)nc1)CC2`, for which the outcome was inactive.
The same measure, in the same setting: the entry for `Oc1ccc2ccccc2c1` is “inactive”.
Take `CC[C@H](NC(=O)c1cc(F)ccc1NS(=O)(=O)c1cccc2cccnc12)c1ccccc1`: the result was inactive.
For the compound `O=C(Nc1ccc(Cl)cc1)Nc1ccc(Cl)c(Cl)c1`, the AC50 is 0.148 µM (active).
For the compound `O=C(O)Cn1c(=O)n(Cc2ccc(Br)cc2F)c(=O)c2ccc(Cl)cc21`, the result was inactive.
Take `NC(=O)c1nc(-c2cccc(-c3cc(F)ccc3OCC(F)(F)C(F)(F)F)c2)n[nH]1`: the AC50 was 35 µM (active).
Take `OC12N=C(c3ccccc3)SC1Cc1cc(Cl)ccc12` (configuration not stated): the result was inactive.
On to `Cc1ncc(CO)c(CO)c1O`, for which the result was inactive.
On to `CN(C)C(=O)C1(N2CCCCC2)CCN(CC[C@@]2(c3ccc(Cl)c(Cl)c3)CN(C(=O)c3ccccc3)CCO2)CC1`, for which the AC50 was 33.3 µM (active).
In the case of `CCCCCCCCCC(=O)O`, the result was inactive.
Same read-out and setting: the entry for `O=C(O)c1ccccc1C(=O)OCc1ccccc1` is “inactive”; for `OCCO` it is “inactive”.
As to `CC1(C)NC(=O)N(c2ccc([N+](=O)[O-])c(C(F)(F)F)c2)C1=O`, the result was inactive.

Read-out in the next assay: Matrix Metallopeptidase 1 (MMP1), MMP1 (gene 4312)
The assay is described as follows: BSK_hDFCGF_MMP1: BioMAP Diversity Plus: hDFCGF Assay for Matrix Metallopeptidase 1 (MMP1) Biomarker Activity (AID 2283064). The note with it: primary human foreskin fibroblasts; actives raise or lower the signal. In outline:
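Primary human foreskin fibroblasts in the hDFCGF system were dosed with test chemical, and MMP1 was measured by ELISA 24 h later. Values come from bidirectional curve fitting against the DMSO baseline.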
Turning to `C[C@]12CC[C@@H]3c4ccc(O)cc4CC[C@H]3[C@@H]1CC[C@H]2O`, the outcome was inactive.
The same measure, in the same setting: the entry for `O=c1ccc2ccccc2o1` is “inactive”; for `Cc1cccc2ccccc12` it is “inactive”.
As to `Clc1ccccc1C(c1ccccc1)(c1ccccc1)n1ccnc1`, the concentration at half-maximal activity (AC50) was 7.77 µM (active).
In the case of `CCCOC(=O)c1cc(O)c(O)c(O)c1`, the outcome was inactive.
On to `COc1ccc2cc(S(=O)(=O)N[C@H](CC(=O)N[C@H](Cc3ccc(CN4[C@H](C)CCC[C@@H]4C)cc3)C(=O)N(C)C(C)C)c3ccc4c(c3)OCO4)ccc2c1`, for which the AC50 is 31.5 µM (active).
As to `CN(C)c1ccc(C(=C2C=CC(=[N+](C)C)C=C2)c2ccc(N(C)C)cc2)cc1`, the AC50 was 5.45 µM (active).
On the same count and under the same terms, the figure for `O=c1c(-c2ccc(O)cc2)coc2cc(O)cc(O)c12` is 15.1 µM (active).
For `O=C=NCCCCCCN=C=O`, the outcome was inactive.
With `O=C1c2ccccc2C(=O)N1CCc1noc(-c2ccc(CN3CCCCCC3)s2)n1`, the outcome was inactive.
For the compound `Cc1c2ccccc2c(C)c2c1ccc1ccccc12`, the outcome was inactive.
In the case of `O=C(O)Cc1cc(I)c(Oc2ccc(O)c(I)c2)c(I)c1`, the AC50 is 19.4 µM (active).
For `CN1C(=O)CC[C@H]1c1cccnc1`, the outcome was inactive.
For `O=C(OCCCCCCOC(=O)c1ccccc1)c1ccccc1`, the result was inactive.
As for `CCN(CC)C(=O)c1cc(S(=O)(=O)Cc2ccccc2)c(N2CCC(c3ccccc3)CC2)cc1N(CC)CCN(C)C`, the outcome was inactive.
Take `c1ccc2n[nH]nc2c1`: the result was inactive.
Consider `c1ccc(C[n+]2cccc3ccccc32)cc1`, for which the outcome was inactive.
For `CC(=O)N1CCN(c2ccc(OC[C@H]3CO[C@](Cn4ccnc4)(c4ccc(Cl)cc4Cl)O3)cc2)CC1`, the AC50 is 32.6 µM (active).
For `CCCCCCCCOc1ccc(C(=O)c2ccccc2)c(O)c1`, the outcome was inactive.
`CCCC(=O)OCCC(C)C`: the outcome was inactive.
Turning to `COCC(C)OCC(C)OCC(C)O` (configuration not stated), the result was inactive.
As for `CCCCCc1ccc(N)cc1`, the outcome was inactive.
In the case of `c1ccc2ccccc2c1`, the result was inactive.
With `Cc1cc(F)ccc1-c1cc(N2CC[C@@H](O)[C@H]2CO)ncc1N(C)C(=O)C(C)(C)c1cc(C(F)(F)F)cc(C(F)(F)F)c1`, the AC50 is 16.7 µM (active).
On to `CC(C)(C)c1cc(/C=C2\SC(N)=NC2=O)cc(C(C)(C)C)c1O`, for which the AC50 is 20 µM (active).
As to `Cc1cc2c(cc1C(F)(F)F)N(C(=O)Nc1ccc(Oc3cccnc3C)nc1)CC2`, the result was inactive.
Same read-out and setting: the entry for `Oc1ccc2ccccc2c1` is “inactive”; for `CC[C@H](NC(=O)c1cc(F)ccc1NS(=O)(=O)c1cccc2cccnc12)c1ccccc1` it is “inactive”.
As for `O=C(Nc1ccc(Cl)cc1)Nc1ccc(Cl)c(Cl)c1`, the AC50 is 0.242 µM (active).
As for `O=C(O)Cn1c(=O)n(Cc2ccc(Br)cc2F)c(=O)c2ccc(Cl)cc21`, the result was inactive.
Take `NC(=O)c1nc(-c2cccc(-c3cc(F)ccc3OCC(F)(F)C(F)(F)F)c2)n[nH]1`: the AC50 is 39.5 µM (active).
On to `OC12N=C(c3ccccc3)SC1Cc1cc(Cl)ccc12` (configuration not stated), for which the outcome was inactive.
